Legend:
Assay in all cases: DAPPL (digital affinity profiling via proximity ligation, sequencing); 10 mM Tris-HCl pH 7.5, 50 mM NaCl, 1 mM DTT, 4% glycerol, room temperature, 30 min; GST-TFs on glutathione beads, 16-mer random dsDNA library, 0.1% formaldehyde crosslink after washing; high values mean tight binding
Conditions in all cases: protein: recombinant; tags: N-terminal GST; dsDNA, one strand shown
[1] = target: T1, ELK1 (Homo sapiens, UniProt P19419 1-428)
T1 sequence: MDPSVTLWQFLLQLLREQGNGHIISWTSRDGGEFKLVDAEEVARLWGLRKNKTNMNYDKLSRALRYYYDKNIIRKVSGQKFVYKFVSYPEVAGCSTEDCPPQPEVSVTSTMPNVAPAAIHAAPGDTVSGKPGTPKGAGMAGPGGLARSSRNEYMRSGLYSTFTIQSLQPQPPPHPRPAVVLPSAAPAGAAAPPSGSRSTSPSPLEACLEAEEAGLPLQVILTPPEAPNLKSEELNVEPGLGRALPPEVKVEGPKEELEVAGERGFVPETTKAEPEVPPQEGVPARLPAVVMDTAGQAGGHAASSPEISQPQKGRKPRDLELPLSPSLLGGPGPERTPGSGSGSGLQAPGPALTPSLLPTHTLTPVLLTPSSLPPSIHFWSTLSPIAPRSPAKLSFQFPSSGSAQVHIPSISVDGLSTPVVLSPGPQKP
Method in brief: (§1)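 Human transcription factors were made in yeast as GST fusions, captured on glutathione beads and barcoded with DNA. With a tag-only sample included, the pool was incubated with 200 nmole of a random double-stranded 16-mer DNA library in Tris/NaCl/DTT/glycerol buffer at room temperature for 30 min, then crosslinked with 0.1% formaldehyde after washing, ligated by proximity, amplified and sequenced. For binding signal, each hexamer's read frequency for a factor is divided by its frequency for the tag-only sample.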

[2] = target: T2, ERG (Homo sapiens, UniProt P11308 1-479)
T2 sequence: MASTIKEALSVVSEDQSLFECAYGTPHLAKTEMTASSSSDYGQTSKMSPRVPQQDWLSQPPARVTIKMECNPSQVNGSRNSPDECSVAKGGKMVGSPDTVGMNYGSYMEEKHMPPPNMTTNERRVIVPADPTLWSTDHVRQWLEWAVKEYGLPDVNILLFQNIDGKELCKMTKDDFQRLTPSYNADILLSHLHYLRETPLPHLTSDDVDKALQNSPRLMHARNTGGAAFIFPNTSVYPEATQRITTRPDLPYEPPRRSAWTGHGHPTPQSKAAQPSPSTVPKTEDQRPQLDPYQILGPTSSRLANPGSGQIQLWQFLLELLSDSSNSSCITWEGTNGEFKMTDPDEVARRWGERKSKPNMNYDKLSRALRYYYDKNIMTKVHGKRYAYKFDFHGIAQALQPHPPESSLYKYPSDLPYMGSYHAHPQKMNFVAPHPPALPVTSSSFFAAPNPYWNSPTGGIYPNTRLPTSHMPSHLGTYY
Method in brief: as §1

[3] = target: T3, EHF (Homo sapiens, UniProt Q9NZC4 1-300)
T3 sequence: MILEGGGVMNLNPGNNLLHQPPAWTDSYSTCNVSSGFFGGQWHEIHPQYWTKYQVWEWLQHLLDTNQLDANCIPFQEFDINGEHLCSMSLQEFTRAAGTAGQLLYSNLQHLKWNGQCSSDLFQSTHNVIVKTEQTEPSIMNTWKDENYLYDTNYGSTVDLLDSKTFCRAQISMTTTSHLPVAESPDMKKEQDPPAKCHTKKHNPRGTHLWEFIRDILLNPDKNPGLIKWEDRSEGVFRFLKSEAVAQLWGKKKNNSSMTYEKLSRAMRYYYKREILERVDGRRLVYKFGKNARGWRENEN
Method in brief: as §1

[4] = target: SPIB (Homo sapiens, UniProt Q01892 1-262)
Method in brief: as §1

[5] = target: T4, FEV (Homo sapiens, UniProt Q99581 1-238)
T4 sequence: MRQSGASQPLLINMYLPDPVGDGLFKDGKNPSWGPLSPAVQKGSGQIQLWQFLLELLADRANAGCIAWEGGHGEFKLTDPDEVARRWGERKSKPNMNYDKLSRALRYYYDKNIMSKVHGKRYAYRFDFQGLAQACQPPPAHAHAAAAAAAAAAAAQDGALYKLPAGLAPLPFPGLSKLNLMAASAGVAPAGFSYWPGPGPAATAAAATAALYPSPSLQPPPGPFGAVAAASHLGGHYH
Method in brief: as §1

[6] = target: ELF4 (Homo sapiens, UniProt Q99607 1-663)
Method in brief: as §1

[7] = target: T5, ELK4 (Homo sapiens, UniProt P28324-2 1-405)
T5 sequence: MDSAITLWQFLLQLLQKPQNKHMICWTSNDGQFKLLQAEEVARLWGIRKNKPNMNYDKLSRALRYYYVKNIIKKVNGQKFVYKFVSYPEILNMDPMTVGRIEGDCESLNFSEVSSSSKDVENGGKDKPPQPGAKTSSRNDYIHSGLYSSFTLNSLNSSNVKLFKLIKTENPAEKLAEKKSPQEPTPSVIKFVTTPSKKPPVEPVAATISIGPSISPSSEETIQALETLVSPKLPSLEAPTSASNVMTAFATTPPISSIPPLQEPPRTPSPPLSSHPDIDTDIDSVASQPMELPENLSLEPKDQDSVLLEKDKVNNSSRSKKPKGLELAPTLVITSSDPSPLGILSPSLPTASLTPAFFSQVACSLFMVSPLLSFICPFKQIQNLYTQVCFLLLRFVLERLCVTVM
Method in brief: as §1

[8] = target: T6, ETV2 (Homo sapiens, UniProt O00321 1-342)
T6 sequence: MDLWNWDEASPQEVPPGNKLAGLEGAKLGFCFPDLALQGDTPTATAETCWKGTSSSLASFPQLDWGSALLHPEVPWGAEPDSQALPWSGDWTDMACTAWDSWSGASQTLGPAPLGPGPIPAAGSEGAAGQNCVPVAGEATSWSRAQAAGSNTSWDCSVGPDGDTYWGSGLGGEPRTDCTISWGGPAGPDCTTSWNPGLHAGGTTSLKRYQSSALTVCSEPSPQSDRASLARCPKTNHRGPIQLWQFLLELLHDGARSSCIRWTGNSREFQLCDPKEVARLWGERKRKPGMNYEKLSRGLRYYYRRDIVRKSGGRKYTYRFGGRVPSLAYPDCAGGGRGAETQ
Method in brief: as §1

[9] = target: ETV1 (Homo sapiens, UniProt P50549 1-477)
Method in brief: as §1

[10] = target: T7, ERF (Homo sapiens, UniProt P50548 1-548)
T7 sequence: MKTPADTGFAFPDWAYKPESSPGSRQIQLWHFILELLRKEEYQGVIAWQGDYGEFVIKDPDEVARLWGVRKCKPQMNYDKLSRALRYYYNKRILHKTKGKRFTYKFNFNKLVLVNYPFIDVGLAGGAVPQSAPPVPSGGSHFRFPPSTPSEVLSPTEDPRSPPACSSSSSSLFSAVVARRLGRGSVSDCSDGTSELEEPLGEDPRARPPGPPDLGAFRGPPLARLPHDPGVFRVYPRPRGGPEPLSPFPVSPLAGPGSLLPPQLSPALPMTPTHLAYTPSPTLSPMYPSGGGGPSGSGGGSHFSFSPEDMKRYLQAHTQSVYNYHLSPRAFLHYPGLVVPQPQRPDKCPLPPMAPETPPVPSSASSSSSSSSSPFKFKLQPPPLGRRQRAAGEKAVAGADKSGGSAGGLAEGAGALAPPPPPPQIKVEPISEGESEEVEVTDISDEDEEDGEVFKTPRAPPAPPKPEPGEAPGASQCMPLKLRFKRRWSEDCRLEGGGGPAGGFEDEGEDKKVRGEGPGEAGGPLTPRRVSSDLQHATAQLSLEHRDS
Method in brief: as §1

[11] = target: T8, ETV3L (Homo sapiens, UniProt Q6ZN32 1-361)
T8 sequence: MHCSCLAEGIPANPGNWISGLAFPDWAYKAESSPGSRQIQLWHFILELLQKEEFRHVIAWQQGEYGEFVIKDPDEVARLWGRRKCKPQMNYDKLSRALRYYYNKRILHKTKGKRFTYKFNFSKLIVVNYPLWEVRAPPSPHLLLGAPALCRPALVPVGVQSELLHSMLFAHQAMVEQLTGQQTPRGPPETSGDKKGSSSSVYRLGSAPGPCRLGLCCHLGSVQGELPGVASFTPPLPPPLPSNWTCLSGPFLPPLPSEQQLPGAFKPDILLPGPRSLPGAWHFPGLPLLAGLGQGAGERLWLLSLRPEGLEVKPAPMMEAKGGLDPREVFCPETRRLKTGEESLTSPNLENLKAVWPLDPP
Method in brief: as §1

[12] = target: T9, ETS2 (Homo sapiens, UniProt P15036 1-469)
T9 sequence: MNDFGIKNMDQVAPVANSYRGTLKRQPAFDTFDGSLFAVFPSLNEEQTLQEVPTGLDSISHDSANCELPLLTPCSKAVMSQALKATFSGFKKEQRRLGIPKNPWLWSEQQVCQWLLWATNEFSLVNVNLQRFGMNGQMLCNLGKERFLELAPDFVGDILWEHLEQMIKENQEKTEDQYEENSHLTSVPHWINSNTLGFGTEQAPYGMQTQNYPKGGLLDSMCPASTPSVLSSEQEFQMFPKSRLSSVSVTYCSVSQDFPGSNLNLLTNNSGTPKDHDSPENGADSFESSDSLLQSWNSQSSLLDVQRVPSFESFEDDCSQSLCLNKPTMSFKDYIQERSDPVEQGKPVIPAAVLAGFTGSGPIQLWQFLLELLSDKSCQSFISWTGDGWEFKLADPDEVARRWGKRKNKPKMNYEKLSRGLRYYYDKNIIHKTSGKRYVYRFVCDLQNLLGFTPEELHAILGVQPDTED
Method in brief: as §1

[13] = target: T10, SPDEF (Homo sapiens, UniProt O95238 1-335)
T10 sequence: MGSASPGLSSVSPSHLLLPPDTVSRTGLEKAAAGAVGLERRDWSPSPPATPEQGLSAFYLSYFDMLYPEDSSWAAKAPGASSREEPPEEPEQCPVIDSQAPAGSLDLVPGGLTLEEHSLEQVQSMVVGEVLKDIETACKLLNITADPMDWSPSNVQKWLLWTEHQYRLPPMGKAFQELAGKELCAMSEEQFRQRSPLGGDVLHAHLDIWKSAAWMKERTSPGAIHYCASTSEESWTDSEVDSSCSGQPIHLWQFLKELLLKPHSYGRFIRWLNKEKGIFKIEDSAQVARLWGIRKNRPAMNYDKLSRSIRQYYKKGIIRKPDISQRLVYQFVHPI
Method in brief: as §1

[14] = target: T11, ETV7 (Homo sapiens, UniProt Q9Y603 1-341)
T11 sequence: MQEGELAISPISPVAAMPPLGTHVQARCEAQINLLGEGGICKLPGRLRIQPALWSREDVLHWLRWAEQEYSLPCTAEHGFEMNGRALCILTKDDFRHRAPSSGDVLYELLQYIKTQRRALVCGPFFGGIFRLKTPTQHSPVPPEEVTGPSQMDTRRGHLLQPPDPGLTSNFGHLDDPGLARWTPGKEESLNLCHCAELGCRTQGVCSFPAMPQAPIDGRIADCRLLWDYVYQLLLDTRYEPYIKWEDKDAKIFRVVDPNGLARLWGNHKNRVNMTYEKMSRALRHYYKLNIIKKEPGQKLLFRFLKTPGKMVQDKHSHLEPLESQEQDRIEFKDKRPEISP
Method in brief: as §1

[15] = target: T12, ETV3 (Homo sapiens, UniProt P41162-2 1-143)
T12 sequence: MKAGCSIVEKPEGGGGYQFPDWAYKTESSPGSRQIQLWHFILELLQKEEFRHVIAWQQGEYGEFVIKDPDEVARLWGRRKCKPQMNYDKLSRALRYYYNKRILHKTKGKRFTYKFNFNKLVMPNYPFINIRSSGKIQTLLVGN
Method in brief: as §1

ELF4, sequence (Q99607 whole entry): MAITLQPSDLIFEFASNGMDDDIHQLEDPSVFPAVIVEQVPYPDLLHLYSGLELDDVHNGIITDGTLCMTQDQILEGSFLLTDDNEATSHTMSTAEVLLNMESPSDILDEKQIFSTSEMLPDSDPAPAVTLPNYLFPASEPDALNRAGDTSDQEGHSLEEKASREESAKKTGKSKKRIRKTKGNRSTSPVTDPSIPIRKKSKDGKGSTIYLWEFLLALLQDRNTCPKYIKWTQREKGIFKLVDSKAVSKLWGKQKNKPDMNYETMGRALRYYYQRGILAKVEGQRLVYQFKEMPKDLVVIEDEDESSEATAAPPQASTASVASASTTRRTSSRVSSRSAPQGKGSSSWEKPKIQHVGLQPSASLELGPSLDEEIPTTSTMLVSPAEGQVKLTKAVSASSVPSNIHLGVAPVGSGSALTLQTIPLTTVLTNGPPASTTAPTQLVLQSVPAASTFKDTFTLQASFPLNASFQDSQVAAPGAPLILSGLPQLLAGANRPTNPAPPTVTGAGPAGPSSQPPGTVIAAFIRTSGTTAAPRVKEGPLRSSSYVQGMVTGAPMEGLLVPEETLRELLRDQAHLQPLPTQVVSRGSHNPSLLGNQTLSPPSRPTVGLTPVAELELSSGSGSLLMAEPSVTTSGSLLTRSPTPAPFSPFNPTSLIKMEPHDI
SPIB, sequence (Q01892 whole entry): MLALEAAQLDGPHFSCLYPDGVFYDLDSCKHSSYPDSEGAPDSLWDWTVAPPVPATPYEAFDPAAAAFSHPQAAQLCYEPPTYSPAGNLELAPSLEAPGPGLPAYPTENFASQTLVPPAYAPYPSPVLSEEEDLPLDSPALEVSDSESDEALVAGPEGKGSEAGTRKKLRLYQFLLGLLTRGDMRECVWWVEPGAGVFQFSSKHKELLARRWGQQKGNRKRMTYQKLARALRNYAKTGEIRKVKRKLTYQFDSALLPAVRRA
ETV1, sequence (P50549 whole entry): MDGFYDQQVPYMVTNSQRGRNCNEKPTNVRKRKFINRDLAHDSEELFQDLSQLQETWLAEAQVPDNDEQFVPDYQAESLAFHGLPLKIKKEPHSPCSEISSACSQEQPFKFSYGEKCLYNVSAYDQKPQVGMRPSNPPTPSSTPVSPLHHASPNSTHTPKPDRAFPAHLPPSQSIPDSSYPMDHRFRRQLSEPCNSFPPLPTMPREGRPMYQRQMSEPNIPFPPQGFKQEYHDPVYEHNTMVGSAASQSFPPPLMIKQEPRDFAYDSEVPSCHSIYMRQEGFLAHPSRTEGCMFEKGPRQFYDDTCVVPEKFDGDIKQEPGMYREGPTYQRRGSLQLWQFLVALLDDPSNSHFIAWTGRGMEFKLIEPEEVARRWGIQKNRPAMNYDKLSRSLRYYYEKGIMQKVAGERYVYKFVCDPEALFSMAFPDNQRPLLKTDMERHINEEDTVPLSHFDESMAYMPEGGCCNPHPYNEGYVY

Sequence: ACACCG
- binding signal [1]: 1.05 fold enrichment (6-mer frequency, TF over GST control)
- binding signal [2]: 1.13 fold enrichment (6-mer frequency, TF over GST control)
- binding signal [3]: 1.03 fold enrichment (6-mer frequency, TF over GST control)
- binding signal [4]: 1.06 fold enrichment (6-mer frequency, TF over GST control)
- binding signal [5]: 1.26 fold enrichment (6-mer frequency, TF over GST control)
- binding signal [6]: 1.11 fold enrichment (6-mer frequency, TF over GST control)
- binding signal [7]: 1.03 fold enrichment (6-mer frequency, TF over GST control)
- binding signal [8]: 1.03 fold enrichment (6-mer frequency, TF over GST control)
- binding signal [9]: 1.09 fold enrichment (6-mer frequency, TF over GST control)
- binding signal [10]: 1 fold enrichment (6-mer frequency, TF over GST control)
- binding signal [11]: 1.04 fold enrichment (6-mer frequency, TF over GST control)
- binding signal [12]: 1.07 fold enrichment (6-mer frequency, TF over GST control)
- binding signal [13]: 1.09 fold enrichment (6-mer frequency, TF over GST control)
- binding signal [14]: 1.01 fold enrichment (6-mer frequency, TF over GST control)
- binding signal [15]: 1.03 fold enrichment (6-mer frequency, TF over GST control)

Reference: publication PMC7862700, “An all-to-all approach to the identification of sequence-specific readers for epigenetic DNA modifications on cytosine”
